Measured values reported in PubChem BioAssay (Tox21).
Records with an inconclusive call do not appear. The source made the active and inactive calls. Unless noted, the call rests on the fitted dose curve; in most records, active means well fitted curve in the direction sought with a large enough effect in the repeat runs; inconclusive means weak or mixed curves; inactive means no such curve, though single readings can be large; an effect the other way counts as inactive or inconclusive.

Tests used:
[1] = qHTS assay to identify small molecule agonists of the estrogen related receptor signaling pathway with the pleiotropic PPARgamma coactivator (PGC) (AID 1224823)
Summary of the method: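 In this quantitative high-throughput screen, an 18 h, 37 C treatment of PGC/ERR cells with compounds in DMSO preceded a One-Glo luminescence read taken after 30 min at room temperature.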

[2] = qHTS assay to identify small molecule antagonists of the estrogen related receptor (ERR) signaling pathway from Tox21 library - cell viability counter screen (AID 1224834); further: nearly all actives have a fitted effect of over 30% in size
Summary of the method: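 Compounds in DMSO were pinned onto ERR cells that had been incubated for 6 h, and the plates were held at 37 C for 17.5 h. CellTiter-Fluor reagent was then added and fluorescence was measured after 30 min.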

[3] = molecular target: Luciferin 4-monooxygenase (Photinus pyralis) (UniProt P08659); test: qHTS assay to identify small molecule inhibitors of firefly luciferase (AID 1224835); further: nearly all actives have a fitted effect of over 25% in size
Summary of the method: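 Quantitative HTS format; KM concentrations of both substrates. Purified P. pyralis FLuc activity quantified from luminescence images.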

[4] = qHTS assay to identify small molecule agonists of the constitutive androstane receptor (CAR) signaling pathway - cell viability counter screen (AID 1224836); further: nearly all actives have a fitted effect of over 45% in size
Summary of the method: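 Double-stable HepG2 hepatoma cells (hCAR plus CYP2B6-2.2kb) are treated for 23 h at 37 C with test compounds in 15-point concentration series. PK11195 at 0.75 uM final is co-added. Cell viability is quantified by CellTiter-Fluor.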

[5] = molecular target: Nuclear receptor subfamily 1 group I member 3 (Homo sapiens) (UniProt Q14994); test: qHTS assay to identify small molecule antagonists of the constitutive androstane receptor (CAR) signaling pathway (AID 1224838);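 further: HepG2 cells stably expressing hCAR with CYP2B6 luciferase reporter stimulated by CITCO; nearly all actives have a fitted effect of over 40% in size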
Summary of the method: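 Luminescence from a CYP2B6-2.2kb promoter reporter in hCAR-expressing HepG2 cells reflects CAR signaling. Cells received compounds at 15 concentrations and 50 nM CITCO (final), then incubated 24 h at 37 C/5% CO2.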

[6] = molecular target: Nuclear receptor subfamily 1 group I member 3 (Homo sapiens) (UniProt Q14994); test: qHTS assay to identify small molecule agonists of the constitutive androstane receptor (CAR) signaling pathway (AID 1224839);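 further: HepG2 cells stably carrying human CAR and a CYP2B6 luciferase reporter; nearly all actives have a fitted effect of over 15% in size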
Summary of the method: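 Readout: firefly luciferase luminescence via ONE-Glo. System: HepG2 double-stable for hCAR and CYP2B6-2.2kb. Conditions: 15-point compound titration, PK11195 at 0.75 uM final, 24 h incubation.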

[7] = qHTS assay to identify small molecule antagonists of the estrogen related receptor signaling pathway with the pleiotropic PPARgamma coactivator (PGC) from Tox21 10K library - cell viability counter screen (AID 1224840; active means well fitted cell-killing curve with a large enough effect in the repeat runs, not every such curve was filed as active; further: nearly all actives have a fitted effect of over 40% in size)
Summary of the method: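 Cell viability is measured by CellTiter-Fluor fluorescence in PGC/ERR cells that receive compounds after a 6-hour attachment period and are then incubated 17.5 hours at 37 C.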

[8] = qHTS assay to identify small molecule antagonists of the estrogen related receptor signaling pathway with the pleiotropic PPARgamma coactivator (PGC) from Tox21 10K library (AID 1224841; call rule not given here; further: actives are mostly falling curves and most rising ones were filed inactive; nearly all actives have a fitted effect of over 50% in size)
Summary of the method: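 Cells stably carrying the PGC/ERR reporter, seeded at 2,000 per well, received pin-transferred compounds 6 h post-plating. Exposure lasted 18 h at 37 C. Signal: One-Glo luminescence.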

[9] = qHTS assay to identify small molecule agonists of the estrogen related receptor signaling pathway with the pleiotropic PPARgamma coactivator (PGC) from Tox21 10K library (AID 1224842); further: nearly all actives have a fitted effect of over 15% in size
Summary of the method: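 PGC/ERR reporter cells (NTP line) were seeded 2,000 per well, rested 6 h at 37 C/5% CO2, then pin-dosed with compounds in DMSO for 18 h at 37 C; luciferase read by One-Glo luminescence after 30 min at room temperature.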

[10] = molecular target: Thyrotropin receptor (Homo sapiens) (UniProt P16473); test: qHTS assay to identify small molecule agonists of the thyroid stimulating hormone receptor (TSHR) signaling pathway (AID 1224843; calls by dose curve; further: nearly all actives have a fitted effect of over 45% in size)
Summary of the method: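 Using 15 concentrations per compound in triplicate, cAMP production was monitored in TSHR-HEK293 cells after 30 min compound incubation at RT; HTRF reagents followed, with fluorescence intensity recorded after 1 h.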

[11] = qHTS assay to identify small molecule agonists of the hypoxia (HIF-1) signaling pathway - cell viability counter screen (AID 1224844; calls by dose curve; further: nearly all actives have a fitted effect of over 50% in size)
Summary of the method: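 Viability counter screen: HRE-bla ME-180 cells plated 5 hrs before compound addition, treated 17 hrs at 37C and 5% CO2, then CellTiter-Glo added after the FRET reporter read; luminescence after 30 min.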

[12] = qHTS assay to identify small molecule agonists of H2AX (AID 1224845; active means well fitted activation curve with a large enough effect in the signal ratio in the repeat runs, not every such curve was filed as active; the % refers to the signal ratio)
Summary of the method: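 Wild-type CHO-K1 cells plated overnight, then exposed 3 hr at 37C to compounds at 15 concentrations (0.76% DMSO). Lysed, then HTRF anti-pH2AX(S139)-cryptate/anti-H2AX-d2 detection after 24 hr at room temperature; emissions 665 and 620 nm.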

[13] = qHTS assay to identify small molecule agonists of H2AX - cell viability counter screen (AID 1224847; calls by dose curve; further: top concentration of the series differs between compounds; nearly all actives have a fitted effect of over 30% in size)
Summary of the method: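 For this counter screen, overnight-attached CHO-K1 cells received test compounds (15 concentrations, 0.76% DMSO final); 3 hr later at 37C, CellTiter-Glo reagent was added and luminescence recorded after 30 min at room temperature.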

[14] = qHTS assay to identify small molecule antagonists of the estrogen related receptor (ERR) signaling pathway from Tox21 library (AID 1224848); further: nearly all actives have a fitted effect of over 50% in size
Summary of the method: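 Tox21 10K compounds in DMSO tested for ERR pathway antagonism in NTP's ERR cell line; 18 h, 37 C exposure; ONE-Glo luminescence.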

[15] = qHTS assay to identify small molecule agonists of the estrogen related receptor (ERR) signaling pathway from Tox21 library (AID 1224849; calls by dose curve; further: nearly all actives have a fitted effect of over 15% in size); settings: ERR reporter cell line, ONE-Glo luciferase, 18 h; at 92.4 µM (top of the series) unless noted
Summary of the method: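 Quantitative HTS in agonist format: NTP ERR cell line, compounds transferred in DMSO after 6 h plating, 18 h incubation at 37 C, ONE-Glo luminescence endpoint.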

[16] = qHTS RealTime-Glo MT Cell Viability Assay in HepG2 cells - 24 hour (AID 1224867); further: nearly all actives have a fitted effect of over 50% in size
Summary of the method: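 HepG2 suspension premixed with RealTime-Glo reagents is plated at 600 cells per well and left 5 h at 37 C/5% CO2. Compounds in DMSO then go in, and bioluminescence reflecting viable cell number is recorded over 40 h.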

[17] = qHTS RealTime-Glo MT Cell Viability Assay in HEK293 cells - 32 hour (AID 1224868)
Summary of the method: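 Reads taken at 0, 8, 16, 24, 32 and 40 h from the same wells. HEK293 cells (600/well) carried RealTime-Glo reagents from seeding, with compound added after a 5 h settle at 37 C.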

[18] = qHTS assay to identify small molecule antagonists of the constitutive androstane receptor (CAR) signaling pathway - cell viability counter screen (AID 1224837); further: nearly all actives have a fitted effect of over 45% in size
Summary of the method: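 Cells are seeded, rested 4 hr at 37 C/5% CO2, dosed with compound (15-point series) and 50 nM CITCO, incubated a further 23 hr, and then CellTiter-Fluor reagent is added before fluorescence is read. The line is HepG2 with stable hCAR and CYP2B6-2.2kb.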

[19] = qHTS assay to identify small molecule agonists of the hypoxia (HIF-1) signaling pathway (AID 1224846; active means well fitted activation curve with a large enough effect in the signal ratio in the repeat runs, not every such curve was filed as active; the % refers to the signal ratio)
Summary of the method: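 Agonist mode reporter screen. ME-180 cells stably expressing bla under HRE control received test compounds in DMSO for 17 hrs (37C, 5% CO2), and beta-lactamase activity was then detected with the CCF4-AM FRET substrate.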

[20] = A CellTox Green Cytotoxicity Assay to monitor cytotoxicity in HEK293 cells - 0 hour (AID 1224869); further: nearly all actives have a fitted effect of over 50% in size
Summary of the method: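 Dead-cell fluorescence measured kinetically: asymmetric cyanine dye, HEK293, 600 cells/well, 5 h settle, 23 nL cpd/DMSO, 37 C, reads 0–40 h every 8 h.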
On the % scale 0 is the no-effect control and ±100 the full control effect.

Sequence of Thyrotropin receptor (Homo sapiens) (P16473 whole entry, looked up): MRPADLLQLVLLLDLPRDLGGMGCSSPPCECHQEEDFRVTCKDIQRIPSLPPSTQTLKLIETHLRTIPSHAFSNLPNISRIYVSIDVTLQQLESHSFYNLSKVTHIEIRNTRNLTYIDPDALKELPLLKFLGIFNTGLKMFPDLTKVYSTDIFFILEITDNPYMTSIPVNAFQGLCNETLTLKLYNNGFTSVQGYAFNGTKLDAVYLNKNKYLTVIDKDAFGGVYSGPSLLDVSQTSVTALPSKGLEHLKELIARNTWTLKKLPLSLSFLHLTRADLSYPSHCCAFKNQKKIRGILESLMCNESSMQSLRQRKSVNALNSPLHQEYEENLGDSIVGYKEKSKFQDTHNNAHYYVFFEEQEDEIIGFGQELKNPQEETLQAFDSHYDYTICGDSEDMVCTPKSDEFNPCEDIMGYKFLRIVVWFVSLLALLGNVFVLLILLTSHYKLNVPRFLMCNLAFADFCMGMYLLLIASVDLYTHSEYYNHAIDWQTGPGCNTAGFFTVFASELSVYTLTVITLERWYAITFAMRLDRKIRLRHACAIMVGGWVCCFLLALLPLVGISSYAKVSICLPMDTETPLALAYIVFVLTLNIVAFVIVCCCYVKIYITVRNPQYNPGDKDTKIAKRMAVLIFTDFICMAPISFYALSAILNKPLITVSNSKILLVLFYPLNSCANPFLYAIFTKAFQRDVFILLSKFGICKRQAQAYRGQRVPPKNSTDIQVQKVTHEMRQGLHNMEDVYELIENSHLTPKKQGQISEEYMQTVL
Sequence of Nuclear receptor subfamily 1 group I member 3 (Homo sapiens) (Q14994 whole entry, looked up): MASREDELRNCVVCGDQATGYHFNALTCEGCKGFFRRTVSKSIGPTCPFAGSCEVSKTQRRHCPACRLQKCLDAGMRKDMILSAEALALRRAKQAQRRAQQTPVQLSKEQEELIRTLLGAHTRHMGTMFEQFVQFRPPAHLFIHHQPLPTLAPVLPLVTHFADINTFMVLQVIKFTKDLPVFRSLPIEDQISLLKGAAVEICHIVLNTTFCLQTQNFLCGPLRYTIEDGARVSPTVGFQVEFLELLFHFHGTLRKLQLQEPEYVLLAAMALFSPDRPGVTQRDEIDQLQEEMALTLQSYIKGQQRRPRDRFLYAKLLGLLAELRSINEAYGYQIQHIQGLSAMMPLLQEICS
Sequence of Luciferin 4-monooxygenase (Photinus pyralis) (P08659 whole entry, looked up): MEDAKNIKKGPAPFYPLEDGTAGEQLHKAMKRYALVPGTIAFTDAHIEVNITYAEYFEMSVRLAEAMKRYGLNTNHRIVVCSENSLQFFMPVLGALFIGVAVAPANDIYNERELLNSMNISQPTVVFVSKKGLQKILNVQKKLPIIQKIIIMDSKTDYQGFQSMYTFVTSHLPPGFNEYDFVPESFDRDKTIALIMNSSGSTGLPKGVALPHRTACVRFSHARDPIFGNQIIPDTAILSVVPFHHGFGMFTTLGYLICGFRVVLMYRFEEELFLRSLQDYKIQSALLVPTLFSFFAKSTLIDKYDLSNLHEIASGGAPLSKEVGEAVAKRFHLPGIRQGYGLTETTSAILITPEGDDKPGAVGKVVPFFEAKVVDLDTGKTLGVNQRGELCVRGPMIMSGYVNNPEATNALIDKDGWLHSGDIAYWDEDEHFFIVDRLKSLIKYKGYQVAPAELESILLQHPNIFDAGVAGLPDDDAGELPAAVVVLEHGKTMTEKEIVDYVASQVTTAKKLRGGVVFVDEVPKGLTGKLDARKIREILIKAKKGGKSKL

CCCN1CCC[C@@H]2Cc3nc(N)ncc3C[C@H]21
inactive: outcome [1] | Potency [2] | Potency [3] | Potency [4] | Potency [5] | Potency [6] | Potency [7] | Potency [8] | Potency [9] | Potency [10] | Potency [11] | outcome [12] | Potency [13] | Potency [14] | activity change, positive = activation [15] 3.55% [at 42.5 µM] | Potency [16] | Potency [17]

CCSC(=O)Cl
inactive: Potency [2] | Potency [3] | Potency [4] | Potency [18] | Potency [5] | Potency [6] | Potency [7] | Potency [8] | Potency [9] | Potency [10] | Potency [11] | outcome [12] | outcome [19] | Potency [13] | Potency [14] | Potency [16] | Potency [17] | outcome [20]

Cc1ccc(Cl)c(O)c1
inactive: Potency [2] | Potency [3] | Potency [4] | Potency [18] | Potency [5] | Potency [6] | Potency [7] | Potency [8] | Potency [9] | Potency [10] | Potency [11] | outcome [12] | outcome [19] | Potency [13] | Potency [14] | activity change, positive = activation [15] 6.81% [at 42.5 µM] | Potency [16] | Potency [17] | outcome [20]

O=C(CCl)NCO
inactive: Potency [2] | Potency [3] | Potency [4] | Potency [18] | Potency [5] | Potency [6] | Potency [7] | Potency [8] | Potency [9] | Potency [10] | Potency [11] | outcome [12] | outcome [19] | Potency [13] | Potency [14] | Potency [16] | outcome [20]

O=[N+]([O-])CCO
inactive: Potency [2] | Potency [3] | Potency [4] | Potency [18] | Potency [5] | Potency [6] | Potency [7] | Potency [8] | Potency [9] | Potency [11] | outcome [12] | outcome [19] | Potency [13] | Potency [14] | activity change, positive = activation [15] 1.1% | Potency [16] | Potency [17] | outcome [20]

Cc1ccc(S(=O)(=O)N[C@@H](CCCCN)C(=O)CCl)cc1
inactive: outcome [1] | Potency [2] | Potency [3] | Potency [4] | Potency [18] | Potency [5] | Potency [6] | Potency [7] | Potency [8] | Potency [9] | Potency [10] | Potency [11] | outcome [12] | outcome [19] | Potency [13] | Potency [14] | Potency [16] | Potency [17] | outcome [20]

CCCN1CCC[C@@H]2Cc3[nH]ncc3C[C@H]21
inactive: outcome [1] | Potency [2] | Potency [3] | Potency [4] | Potency [18] | Potency [5] | Potency [6] | Potency [7] | Potency [8] | Potency [9] | Potency [10] | Potency [11] | outcome [12] | Potency [13] | Potency [14] | Potency [16] | Potency [17] | outcome [20]
